Drawing on PubChem BioAssay (NCI), this text covers growth for twelve compounds.

Test systems include DU-145 prostate; K-562 leukemia; MALME-3M melanoma; MDA-MB-231 breast; RXF 393 renal; SF-268 CNS; SF-295 CNS; SF-539 CNS; UACC-257 melanoma; M14 melanoma.
Common to all, as to assay: NCI-60 one-dose screen, 48 h (100 = growth as untreated, 0 = no growth, -100 = all killed)
What all share (settings): 10 µM unless noted

About 83,000 compounds went through this panel and 20% of them were active in at least one assay; those are over-represented in the sample as a whole.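 Method: cells in 96-well plates; compound added at one concentration; 48 h incubation; percent growth measured; values under 10 scored active.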 Unmarked numbers belong to inactive results. Activity calls are given as the source filed them.

Take `CCOC(=O)[C@@H](C)C[C@H](Cc1ccccc1)NC(=O)c1csc([C@@H](C[C@H](C(C)C)N(C)C(=O)[C@@H](NC(=O)[C@H]2C[C@H](O)CCN2C)C(C)C)OC(C)=O)n1`: the growth with DU-145 prostate was 0.421% (active); in the experiment on K-562 leukemia it was 6.81% (active); with MALME-3M melanoma it was 35.1%; in the experiment with MDA-MB-231 breast, 14.5%; in the experiment with RXF 393 renal, 42.1%; with SF-268 CNS, 24.6%. In addition, the growth in the experiment with SF-295 CNS is -6.17% (active); with SF-539 CNS, -18.5% (active); in the experiment with UACC-257 melanoma, 58.5%; with M14 melanoma, -13% (active).

Turning to `CC[C@H](C)[C@H](NC(=O)[C@H]1CCCCN1C)C(=O)N(C)[C@H](C[C@@H](OC(C)=O)c1nc(C(=O)N[C@@H](Cc2ccccc2)C[C@H](C)C(=O)OC)cs1)C(C)C`, the growth was 1.75% (active) with DU-145 prostate; 4.21% (active) with K-562 leukemia; 65.5% in the experiment with MALME-3M melanoma; 19.5% in the experiment with MDA-MB-231 breast; 38.1% with RXF 393 renal; 31.2% with SF-268 CNS. The growth with SF-295 CNS is 2.06% (active); in the experiment on SF-539 CNS it was -11.3% (active); in the experiment with UACC-257 melanoma, 52.9%; in the experiment with M14 melanoma, 3.87% (active).

In the case of `CC[C@H](C)[C@H](NC(=O)N[C@@H](C)c1ccccc1)C(=O)N(C)[C@H](C[C@@H](OC(C)=O)c1nc(C(=O)N[C@@H](Cc2ccccc2)C[C@H](C)C(=O)OC)cs1)C(C)C`, the growth in the experiment on DU-145 prostate is -4.64% (active); in the experiment on K-562 leukemia, 14%; in the experiment with MALME-3M melanoma it was 44.9%; in the experiment with MDA-MB-231 breast, -6.65% (active); in the experiment with RXF 393 renal, -8.76% (active); with SF-268 CNS, 22.2%. In addition, the growth in the experiment on SF-295 CNS is 5.49% (active); in the experiment on SF-539 CNS, -27.6% (active); with UACC-257 melanoma, 75.3%; with M14 melanoma, -12.2% (active).

`CC(=O)C(c1c(O)c2ccccc2oc1=O)c1cc(=O)oc2c1ccc1ccccc12` (stereo not given): the growth was 115% in the experiment with DU-145 prostate; 96.7% in the experiment with K-562 leukemia; 98.7% with MALME-3M melanoma; 89.8% in the experiment with MDA-MB-231 breast; 97% with RXF 393 renal; 103% in the experiment on SF-268 CNS. Besides, the growth is 96.3% in the experiment with SF-295 CNS, 92.7% with SF-539 CNS, 102% in the experiment on UACC-257 melanoma and 102% with M14 melanoma.

In the case of `CCC1CC(O)c2c(O)c3c(c(O)c2C1O)C(=O)c1cccc(O)c1C3=O` (stereo not given) (tested in a mixture with another compound), the growth in the experiment on DU-145 prostate is -1.28% (active); in the experiment with K-562 leukemia it was -44.1% (active); in the experiment with MALME-3M melanoma it was -92.3% (active); in the experiment with MDA-MB-231 breast, -18.8% (active); in the experiment with RXF 393 renal, -27% (active); in the experiment with SF-268 CNS it was -24% (active). Besides, the growth in the experiment with SF-295 CNS is -24% (active); with SF-539 CNS, -64.5% (active); with UACC-257 melanoma, -25.3% (active); in the experiment with M14 melanoma, -97.1% (active).

Consider `C=C1C[C@](OC)([C@H](O)C(=O)N[C@@H](OC)[C@@H]2C[C@@H](O)C(C)(C)[C@@H](C[C@@H](COC)OC)O2)O[C@H](C)[C@@H]1C`, for which the growth in the experiment on DU-145 prostate was -49.9% (active); with K-562 leukemia, -50.1% (active); with MALME-3M melanoma, -71.1% (active); with MDA-MB-231 breast, -55.7% (active); in the experiment with RXF 393 renal, -92.7% (active); in the experiment on SF-268 CNS it was -32.4% (active). Besides, the growth was -51.4% (active) in the experiment with SF-295 CNS, -65.9% (active) with SF-539 CNS, -53.4% (active) in the experiment with UACC-257 melanoma and -54.6% (active) in the experiment with M14 melanoma.

As for `N/C(=N\N=C\c1ccc(-c2ccccc2)cc1)N[N+](=O)[O-]`, the growth is 33.4% in the experiment on DU-145 prostate; 14.9% with K-562 leukemia; 43.7% in the experiment on MALME-3M melanoma; 66.5% with MDA-MB-231 breast; -4.68% (active) in the experiment on RXF 393 renal; 49.1% in the experiment on SF-268 CNS. Also, the growth was 7.55% (active) in the experiment on SF-295 CNS, 9.43% (active) with SF-539 CNS, 65.3% in the experiment with UACC-257 melanoma and 25.8% in the experiment on M14 melanoma.

As for `C[C@]12CCc3sc(-c4cccc(F)c4)nc3C1=CC[C@@H]1[C@@H]2CC[C@]2(C)C(=O)CC[C@@H]12`, the growth in the experiment on DU-145 prostate is 22.9%; in the experiment on K-562 leukemia, 7.01% (active); in the experiment on MALME-3M melanoma, 37.6%; with MDA-MB-231 breast, 62%; in the experiment with RXF 393 renal, -22.5% (active); in the experiment with SF-268 CNS, 52.4%. The growth is -18.9% (active) with SF-295 CNS, -33.4% (active) with SF-539 CNS, 77.4% with UACC-257 melanoma and 57.4% in the experiment with M14 melanoma.

Consider `CS(=O)(=O)CCN1CC2CCCC(C2)C1`, for which the growth was 102% in the experiment with DU-145 prostate; 113% in the experiment on K-562 leukemia; 111% with MALME-3M melanoma; 105% with MDA-MB-231 breast; 107% in the experiment on RXF 393 renal; 102% in the experiment on SF-268 CNS. The growth in the experiment with SF-295 CNS was 108%; in the experiment on SF-539 CNS, 100%; with UACC-257 melanoma, 104%; in the experiment on M14 melanoma it was 98.6%.

For the compound `CC1(C)N=C(N)N=C(N)N1c1ccc(OCCCNC(=O)Nc2ccc(S(=O)(=O)F)cc2)c(Cl)c1`, the growth in the experiment with DU-145 prostate was 32.4%; in the experiment on K-562 leukemia, 25.2%; in the experiment on MALME-3M melanoma it was 55.2%; with MDA-MB-231 breast, 65.1%; with RXF 393 renal it was 49.4%; in the experiment on SF-268 CNS it was 32.3%. The growth in the experiment on SF-295 CNS is 21.7%; in the experiment on SF-539 CNS, 16.5%; in the experiment on UACC-257 melanoma, 26.4%; with M14 melanoma it was 35.3%.

For `Nc1c(F)cc(-c2nc3cc(F)ccc3[se]2)cc1Br`, the growth is 98.8% in the experiment on DU-145 prostate; 98.5% in the experiment on K-562 leukemia; 87% in the experiment with MALME-3M melanoma; 17.8% in the experiment on MDA-MB-231 breast; 74.8% in the experiment with RXF 393 renal; 98.6% in the experiment on SF-268 CNS. For the same compound, the growth in the experiment with SF-295 CNS was 74.5%; with SF-539 CNS it was 87.6%; with UACC-257 melanoma it was 85.4%; with M14 melanoma, 88%.

With `Clc1ccc(N2COOC3(OOC2)C2CC4CC(C2)CC3C4)cc1`, the growth is 85% in the experiment with DU-145 prostate; 29.9% in the experiment on K-562 leukemia; 26.3% in the experiment with MALME-3M melanoma; 82.9% with MDA-MB-231 breast; 101% with RXF 393 renal; 58.1% with SF-268 CNS. Further, the growth in the experiment with SF-295 CNS is 70.6%; with SF-539 CNS, 23.5%; in the experiment on UACC-257 melanoma it was 85.8%; in the experiment with M14 melanoma, 65.9%.
